Test [1] in a line: Nuclear factor erythroid 2-related factor 2/antioxidant responsive element (Nrf2/ARE) small molecule agonists: qHTS cell viability counter screen in human keratinocytes (AID 1919968; active = well fitted curve in the direction sought with a large enough effect in the repeat runs; an effect the other way counts as inactive or inconclusive; note: nearly all actives have a fitted effect of over 55% in size; note: potency is the fitted concentration of half-maximal effect). Put shortly: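 KeratinoSens HaCaT cells, 1,500/well, preincubated 5 h, then exposed to compounds in DMSO for 23 h at 37 C/5% CO2. Viability read as CellTiter-Fluor fluorescence after 1 h, in the same wells as the ARE-luciferase read.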
(Quantitative high-throughput screening tests each substance at several concentrations.)

Test [2] in a line: Nuclear factor erythroid 2-related factor 2/antioxidant responsive element (Nrf2/ARE) small molecule agonists: luciferase reporter gene qHTS assay in human keratinocytes (AID 1919969). Note: nearly all actives have a fitted effect of over 35% in size. Note: potency is the fitted concentration of half-maximal effect. In general terms: Reporter assays use an easily measured gene product as a stand-in for the process of interest.
The target in test [3] is Gonadotropin-releasing hormone receptor (Homo sapiens) (UniProt P30968). Briefly: Human gonadotropin-releasing hormone receptor (GnRHR) small molecule agonists, calcium flux assay in GnRHR-HEK293 cells (AID 1920063). Note: nearly all actives have a fitted effect of over 35% in size. Put shortly:
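HEK293 cells stably expressing human GnRHR were dye-loaded for 1 h at 37 C. Compound was added in agonist mode and fluorescence (Ex/Em 480/540) recorded kinetically for 3 min. Fifteen concentrations, triplicates.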
Background: A change in cytosolic calcium serves as a functional read-out for many receptors and channels.

Test [4] deals with KiSS-1 receptor (Homo sapiens) (UniProt Q969F8). Briefly: Human kisspeptin (KISS1R) small molecule agonists, calcium flux assay in KISS1R-HEK293 cells (AID 1920064; active = well fitted curve in the direction sought with a large enough effect in the repeat runs; an effect the other way counts as inactive or inconclusive). Put shortly:
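HEK293 cells stably expressing human KISS1R were loaded with calcium dye for 1 h at 37 C, then given compound; fluorescence (Ex/Em 480/540) was read kinetically for 3 min. Fifteen concentrations, triplicate.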

Test [5] can be described thus: G protein-coupled receptor (GPCR) small molecule agonists, calcium flux assay: HEK293 wild type cell line counter screen (AID 1920065). The method, boiled down: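 Wild-type HEK293 cells plated 18 h, loaded with calcium dye 1 h at 37 C, then compounds added in agonist mode (ATP as positive control). Kinetic fluorescence Ex/Em 480/540 recorded 3 min at 1 sec intervals; 15 concentrations, triplicate.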

A short description of test [6]: p53 small molecule agonists, cell-based qHTS assay with rat liver microsomes (AID 1963578). The method, boiled down:
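Metabolic activation by rat liver microsomes and NADPH, each 0.5 mg/mL final, added right after compounds to p53RE-bla reporter cells (4,000/well, plated 5 h earlier). 16 h at 37 C, then LiveBLAzer substrate for 2 h at room temperature in the dark; fluorescence read-out.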

Test [7] in a line: p53 small molecule agonists, cell-based qHTS assay with rat liver microsomes: qHTS cell viability counter screen (AID 1963580). Note: nearly all actives have a fitted effect of over 45% in size. Note: potency is the fitted concentration of half-maximal effect. The method, boiled down: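 Viability is assessed in parallel with the p53 reporter read: HCT-116 p53RE-bla cells receive compounds plus rat microsomes and NADPH (0.5 mg/mL final apiece), incubate 16 h at 37 C, and then CellTiter-Glo luminescence is recorded.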

Test [8] can be described thus: p53 small molecule agonists, cell-based qHTS assay: qHTS cell viability counter screen (AID 1963581). Note: nearly all actives have a fitted effect of over 45% in size. Note: potency is the fitted concentration of half-maximal effect. The method, boiled down:
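p53RE-bla HCT-116 cells, compounds added 5 h after plating and incubated 16 h at 37 C. Cytotoxicity measured in the same wells as intracellular ATP by CellTiter-Glo luminescence after 30 min at room temperature.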

In test [9] the target is Beta-2 adrenergic receptor (Homo sapiens) (UniProt P07550). Briefly: Adrenergic beta2 receptor (ADRB2) small molecule antagonists, cell-based qHTS assay (AID 1963592). Note: nearly all actives have a fitted effect of over 50% in size. Note: potency is the fitted concentration of half-maximal effect. Put shortly:
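Cells (CHO, stable ADRB2 overexpression) incubated 18-20hr at 37C; compounds added from DMSO; agonist mix (1nM isoproterenol, 100uM IBMX, 25uM Ro-20-1724) added; 0.5hr RT; d2-cAMP and anti-cAMP-cryptate added; 1hr RT; 665/615 nm read.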

The target in test [10] is D(2) dopamine receptor (Homo sapiens) (UniProt P14416). Briefly: Dopamine D2 receptor (DRD2) small molecule agonists, cell-based qHTS assay (AID 1963594). Note: nearly all actives have a fitted effect of over 35% in size. The method, boiled down:
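HEK293 cells stably expressing human DRD2, pre-treated with PDE inhibitor Ro20-1724 (0.1 mM final) and compound 10 min at room temperature, then stimulated with NKH477 (200nM […]) for 30 min. cAMP read by HTRF (665/620 nm).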

For test [11] the target is unchanged. Briefly: Dopamine D2 receptor (DRD2) small molecule antagonists, cell-based qHTS assay (AID 1963595; active = well fitted inhibition curve with a large enough effect in the signal ratio in the repeat runs, with a control signal flat; the % refers to the signal ratio). Put shortly: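 Human DRD2 antagonist qHTS measuring cAMP by HTRF. The cells are exposed to compound for 10 min, then to NKH477 (200 nM) and quinpirole (12 nM) for 30 min at RT, with Ro20-1724 (0.1 mM) present throughout.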
Test [12] in a line: p53 small molecule agonists, cell-based qHTS assay with human liver microsomes: qHTS cell viability counter screen (AID 1963579). Note: nearly all actives have a fitted effect of over 45% in size. Put shortly:
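Metabolic activation used human liver microsomes and NADPH, both 0.5 mg/mL final, over 16 hours at 37 C on p53RE-bla cells (4,000/well). Cytotoxicity measured by CellTiter-Glo luminescence, 30 min at room temperature.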

In test [13] the target is 5-hydroxytryptamine receptor 2A (Homo sapiens) (UniProt P28223). Kind of test: 5-hydroxytryptamine receptor 2A (HTR2A) small molecule antagonists, cell-based qHTS assay (AID 1963586). Note: nearly all actives have a fitted effect of over 45% in size. Put shortly: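 Antagonist-mode intracellular calcium assay: DOI (4 nM) added after 5 min compound pre-incubation at room temperature to dye-loaded HTR2A-CHO cells. Fluorescence followed for 3 min, sampled every second.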

Test [14] deals with Muscarinic acetylcholine receptor M1 (Homo sapiens) (UniProt P11229). Briefly: Cholinergic receptor muscarinic 1 (CHRM1) small molecule antagonists, cell-based qHTS assay (AID 1963588). Note: nearly all actives have a fitted effect of over 40% in size. Put shortly: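 CHRM1-CHO calcium-flux assay, antagonist mode. Cells were seeded 18 h, dye-loaded 1 h at 37 C and given compound for 5 min at RT, then acetylcholine was added at 50nM. FDSS fluorescence was read 3 min; 15 concentrations, three runs.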

Test [15] shares this target. Briefly: Cholinergic receptor muscarinic 1 (CHRM1) small molecule agonists, cell-based qHTS assay (AID 1963589). Note: nearly all actives have a fitted effect of over 35% in size. The method, boiled down: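 CHO cells stably expressing human CHRM1 were loaded with calcium dye for 1 h at 37 C, then compound was added in agonist mode. Intracellular calcium fluorescence was followed kinetically at 1 s intervals. Fifteen concentrations were tested in three independent runs.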

The nature of test [16]: cAMP Responsive Elements (CRE) small molecule agonists, cell-based qHTS assay (AID 1963590). The method, boiled down: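 CRE-bla HEK 293T cells, 2,000/well in DMEM with 10% dialyzed FBS and 25 mM HEPES, pre-incubated 18 h at 37 C, then exposed to compound 3 h at 37 C. Beta-lactamase reporter read with LiveBLAzer B/G FRET substrate after 2 h at room temperature.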
Test [17] can be described thus: cAMP Responsive Elements (CRE) small molecule antagonists, cell-based qHTS assay (AID 1963591; active = well fitted inhibition curve with a large enough effect in the signal ratio in the repeat runs, not every such curve was filed as active; the % refers to the signal ratio). The method, boiled down: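 CRE-bla HEK293T cells plated 18 h, then given compound plus NKH477 at 0.25 uM final for 3 h at 37C. Beta-lactamase reporter read with LiveBLAzer B/G FRET substrate after 2 h at room temperature.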
Test [18] addresses Beta-2 adrenergic receptor (Homo sapiens) (UniProt P07550). Briefly: Adrenergic beta2 receptor (ADRB2) small molecule agonists, cell-based qHTS assay (AID 1963593).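 Note: CHO cells stably overexpressing human ADRB2.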 The method, boiled down:
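CHO cells stably over-expressing ADRB2 were plated overnight at 37C, then dosed with compounds plus a stimulation mix containing 100uM IBMX and 25uM Ro-20-1724 for 0.5hr at room temperature. cAMP was measured by HTRF competition, 1hr.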

In test [19] the target is 5-hydroxytryptamine receptor 2A (Homo sapiens) (UniProt P28223). Kind of test: 5-hydroxytryptamine receptor 2A (HTR2A) small molecule agonists, cell-based qHTS assay (AID 1963587). Note: nearly all actives have a fitted effect of over 30% in size. Put shortly:
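CHO cells stably expressing human HTR2A, plated 18 h, loaded with calcium dye 1 h at 37 C. Agonist mode: compounds added and intracellular calcium fluorescence recorded kinetically for 2 min at 1 sec intervals.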

Where “and” joins values, the source holds several entries; their conditions need not be identical. Equal entries are not always repeated. Inconclusive results are not listed. Some structures have more than one record in an assay (separate samples or runs), and their calls can disagree. Calls of active or inactive are those of the source. Unless noted, calls come from the whole dose curve.

Chain of KiSS-1 receptor (Homo sapiens) (Q969F8 whole entry, looked up): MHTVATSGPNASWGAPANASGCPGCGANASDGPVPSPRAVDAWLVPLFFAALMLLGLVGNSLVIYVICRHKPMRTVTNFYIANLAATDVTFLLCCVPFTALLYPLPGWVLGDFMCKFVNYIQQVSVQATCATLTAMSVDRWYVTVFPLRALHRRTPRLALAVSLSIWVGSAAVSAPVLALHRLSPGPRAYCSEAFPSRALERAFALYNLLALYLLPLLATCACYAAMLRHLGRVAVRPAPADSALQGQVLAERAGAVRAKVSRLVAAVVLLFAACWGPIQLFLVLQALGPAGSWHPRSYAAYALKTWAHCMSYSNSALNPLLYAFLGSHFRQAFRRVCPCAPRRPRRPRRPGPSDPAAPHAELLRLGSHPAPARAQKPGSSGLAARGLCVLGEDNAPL
Chain of Muscarinic acetylcholine receptor M1 (Homo sapiens) (P11229 whole entry, looked up): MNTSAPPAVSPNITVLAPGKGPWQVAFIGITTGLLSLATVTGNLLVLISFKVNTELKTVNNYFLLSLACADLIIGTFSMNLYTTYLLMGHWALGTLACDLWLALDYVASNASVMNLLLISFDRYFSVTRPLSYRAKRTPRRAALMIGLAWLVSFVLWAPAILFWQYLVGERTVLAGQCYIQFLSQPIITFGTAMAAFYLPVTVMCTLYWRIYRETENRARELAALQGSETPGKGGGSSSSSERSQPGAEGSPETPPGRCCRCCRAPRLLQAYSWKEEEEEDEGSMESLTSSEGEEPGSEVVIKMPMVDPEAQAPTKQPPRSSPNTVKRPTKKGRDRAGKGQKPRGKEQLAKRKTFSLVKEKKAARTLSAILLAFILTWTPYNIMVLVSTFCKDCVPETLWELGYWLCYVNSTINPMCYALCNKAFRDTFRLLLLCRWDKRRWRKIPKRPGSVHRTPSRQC
Chain of D(2) dopamine receptor (Homo sapiens) (P14416 whole entry, looked up): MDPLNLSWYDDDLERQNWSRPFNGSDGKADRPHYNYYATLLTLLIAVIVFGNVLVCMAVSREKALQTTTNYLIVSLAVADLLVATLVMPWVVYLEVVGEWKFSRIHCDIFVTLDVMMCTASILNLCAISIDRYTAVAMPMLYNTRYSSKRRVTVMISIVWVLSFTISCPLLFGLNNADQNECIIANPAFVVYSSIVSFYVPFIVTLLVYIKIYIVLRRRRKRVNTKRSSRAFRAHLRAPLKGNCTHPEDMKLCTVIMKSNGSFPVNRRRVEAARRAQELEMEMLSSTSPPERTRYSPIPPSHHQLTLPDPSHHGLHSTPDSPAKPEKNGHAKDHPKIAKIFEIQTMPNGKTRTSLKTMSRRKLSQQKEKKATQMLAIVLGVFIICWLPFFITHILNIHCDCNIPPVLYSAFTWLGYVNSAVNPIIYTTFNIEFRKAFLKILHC
Chain of Beta-2 adrenergic receptor (Homo sapiens) (P07550 whole entry, looked up): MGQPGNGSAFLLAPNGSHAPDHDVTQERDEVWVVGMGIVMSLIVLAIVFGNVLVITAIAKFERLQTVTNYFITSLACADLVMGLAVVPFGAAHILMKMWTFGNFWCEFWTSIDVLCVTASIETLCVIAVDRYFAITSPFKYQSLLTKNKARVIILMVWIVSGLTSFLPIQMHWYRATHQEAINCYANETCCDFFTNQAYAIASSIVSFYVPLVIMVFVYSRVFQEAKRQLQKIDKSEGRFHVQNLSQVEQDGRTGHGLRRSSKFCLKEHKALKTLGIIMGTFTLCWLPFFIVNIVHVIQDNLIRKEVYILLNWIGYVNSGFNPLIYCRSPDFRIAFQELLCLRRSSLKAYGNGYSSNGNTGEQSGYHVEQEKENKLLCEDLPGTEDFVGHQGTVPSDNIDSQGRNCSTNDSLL
Chain of 5-hydroxytryptamine receptor 2A (Homo sapiens) (P28223 whole entry, looked up): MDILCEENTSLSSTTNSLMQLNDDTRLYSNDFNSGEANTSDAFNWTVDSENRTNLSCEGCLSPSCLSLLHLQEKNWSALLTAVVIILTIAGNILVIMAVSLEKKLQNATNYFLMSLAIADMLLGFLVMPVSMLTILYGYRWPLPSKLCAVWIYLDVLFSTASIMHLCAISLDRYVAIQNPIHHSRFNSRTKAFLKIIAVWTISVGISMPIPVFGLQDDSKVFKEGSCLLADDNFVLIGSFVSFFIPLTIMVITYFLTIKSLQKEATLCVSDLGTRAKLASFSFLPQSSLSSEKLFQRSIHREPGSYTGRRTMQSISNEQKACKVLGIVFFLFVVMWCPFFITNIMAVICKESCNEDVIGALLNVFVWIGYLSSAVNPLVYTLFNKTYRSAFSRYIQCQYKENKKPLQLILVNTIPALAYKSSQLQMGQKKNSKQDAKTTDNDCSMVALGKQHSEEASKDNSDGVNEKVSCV
Chain of Gonadotropin-releasing hormone receptor (Homo sapiens) (P30968 whole entry, looked up): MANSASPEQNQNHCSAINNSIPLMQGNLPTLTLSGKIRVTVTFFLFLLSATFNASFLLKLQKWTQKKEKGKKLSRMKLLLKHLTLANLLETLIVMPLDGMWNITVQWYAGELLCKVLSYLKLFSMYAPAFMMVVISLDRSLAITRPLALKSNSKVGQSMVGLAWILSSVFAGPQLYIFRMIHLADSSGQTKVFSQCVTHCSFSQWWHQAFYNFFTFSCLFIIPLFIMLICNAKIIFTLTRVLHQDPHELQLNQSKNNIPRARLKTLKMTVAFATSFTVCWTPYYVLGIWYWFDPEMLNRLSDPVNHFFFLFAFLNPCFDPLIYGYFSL

`Oc1c(Cl)cc(Cl)c(Cl)c1Cc1c(O)c(Cl)cc(Cl)c1Cl`: the Potency in test [1] was 21.6 µM (active) and 30.6 µM (active) and 26.6 µM (active); in test [2] it was 24.3 µM (active); in test [7], 18.2 µM (active) and 32.4 µM (active); in [8], 18.2 µM (active); in test [9], “inactive and 48.6 µM (active)”. For the same compound, the Potency entry in test [3], in test [4], in test [5], in test [6], in [10] and in test [11] was “inactive” each time.
On to `Cc1occc(=O)c1O`, for which the Potency entry in test [1], in test [2], in test [3], in test [4], in [5] and in test [12] was “inactive” throughout. Further, the Potency result in test [7], in test [8], in test [13], in test [14], in test [15] and in test [16] was “inactive” in each case. The Potency entry in [17], in test [9], in test [18], in test [10] and in test [11] was “inactive” in each case.
With `Cc1cn([C@H]2C=C[C@@H](CO)O2)c(=O)[nH]c1=O`, the Potency result in [1], in [2], in test [3], in [4], in [5] and in [12] was “inactive” in each case. Besides, the Potency entry in [7], in test [8], in [16], in [17], in [9] and in test [18] was “inactive” throughout. Moreover, the Potency entry in [10] and in test [11] was “inactive” each time.
On to `CC(C)c1cccc(C(C)C)c1`, for which the Potency entry in test [1], in test [2], in test [3], in test [4], in test [5] and in [12] was “inactive” in each case. Besides, the Potency entry in test [7], in [8], in test [13], in test [19], in [14] and in test [15] was “inactive” each time. Also, the Potency result in test [16], in [17], in test [9], in test [18], in [10] and in test [11] was “inactive” in each case.
On to `Cc1ccc(C(=O)O)o1`, for which the Potency entry in test [1], in test [2], in test [3], in test [4], in [5] and in test [12] was “inactive” throughout. For the same compound, the Potency result in [7], in test [8], in test [13], in [19], in test [14] and in [15] was “inactive” each time. The Potency entry in [16], in test [17], in test [9], in test [18], in test [10] and in test [11] was “inactive” throughout.
Consider `Cc1ccc(S(=O)(=O)NC(=O)NN2CCCCCC2)cc1`, for which the Potency result in test [1], in test [2], in test [3], in test [4], in [5] and in [12] was “inactive” each time. Also, the Potency result in test [8], in [16], in [17], in [9], in test [18] and in test [10] was “inactive” in each case. Also, the Potency result in test [11] was “inactive”.
In the case of `CCCCCCC(C)(C)S`, the Potency entry in [1], in test [2], in test [3], in test [4], in test [5] and in test [12] was “inactive” each time. Besides, the Potency result in test [7], in test [8], in test [13], in test [19], in test [14] and in [15] was “inactive” in each case. Moreover, the Potency entry in test [16], in test [17], in [9], in test [18], in [10] and in test [11] was “inactive” throughout.
With `COc1cc(O)c(C(=O)c2ccccc2)cc1S(=O)(=O)O`, the Potency result in [1], in test [2], in test [3], in [4], in test [5] and in test [12] was “inactive” in each case. Besides, the Potency result in test [7], in test [8], in [13], in [19], in test [14] and in test [15] was “inactive” throughout. Further, the Potency entry in test [16], in [17], in test [9], in test [18], in test [10] and in test [11] was “inactive” throughout.

These data come from PubChem BioAssay (Tox21).
